An excerpt weighted towards active compounds, which were near 1.7% of everything screened.
GLP1R inv ag – qHTS of GLP-1 Receptor Inverse Agonists (Inhibition Mode). actives 1.6% (n = 410,000). AID 624417, 2012. HEK293 GLP-1R CRE-luciferase, luminescence, 24 h; GLP-1R form is constitutively active. Potency, µM (titrated, usually from 38.3 µM), for the others: at the top dose activity change, negative = inhibition, most hits filed as inhibitors. Glucagon-like peptide 1 receptor (Homo sapiens), P43220; note: % is set by controls: 0 for no effect and ±100 for the full control effect; nearly all actives have a fitted effect of over 55% in size
Target sequence (P43220 whole entry, looked up): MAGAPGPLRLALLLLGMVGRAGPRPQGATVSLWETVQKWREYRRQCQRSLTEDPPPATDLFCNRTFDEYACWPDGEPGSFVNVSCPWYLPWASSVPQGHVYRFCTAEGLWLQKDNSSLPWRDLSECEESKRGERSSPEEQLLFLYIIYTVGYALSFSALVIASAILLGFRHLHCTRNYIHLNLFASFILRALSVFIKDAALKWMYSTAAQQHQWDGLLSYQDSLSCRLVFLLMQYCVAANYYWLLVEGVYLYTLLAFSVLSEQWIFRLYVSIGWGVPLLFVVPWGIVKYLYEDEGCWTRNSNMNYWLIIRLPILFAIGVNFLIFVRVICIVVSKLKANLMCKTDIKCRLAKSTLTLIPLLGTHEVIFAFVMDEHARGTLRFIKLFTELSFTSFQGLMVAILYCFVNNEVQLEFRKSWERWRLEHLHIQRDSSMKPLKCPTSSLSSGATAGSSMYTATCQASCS
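Stable HEK293 clone (constitutively active GLP-1R + cAMP-response luciferase); 200 cells/uL plated, 12 h pre-culture, compound 24 hr, 37 deg C/5% CO2; detection reagent 12 min RT; luminescence.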
GLP-1R agonist – qHTS of GLP-1 Receptor Agonists; Glucagon-like peptide 1 receptor (Homo sapiens), P43220; HEK293 GLP-1R CRE-luciferase, luminescence, 4-6 h; cells express a hypersensitive GLP-1R form; Potency, µM (doses to about 45.6 µM), for the others: top-dose activation, actives largely listed as activators; actives 0.007% (n = 380,000); note: % of control where 0% means no effect
GLP1R cytotox – qHTS of GLP-1 Receptor Inverse Agonists: Cytotox Screen. actives 0.13% (n = 410,000). HEK293 cAMP-luciferase reporter cells, luminescence, 24 h. Potency, µM (series often up to 38.3 µM), without a hit: at the top dose activity change, negative = inhibition, hits mostly inhibitors;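 note: loss of luciferase light is scored as toxicity; % is set by controls: 0 for no effect and ±100 for the full control effect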
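Step one: seed cells (200 cells/uL, DMEM with 10% Nu serum, 1% pen-strep). Step two: 12-hour incubation at 37 deg C. Step three: pin 23 nL compound, incubate 24 hr. Step four: add luciferase reagent, read luminescence 12 min later.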
* marks the source's active call; other numbers are inactive results; ? = inconclusive; . = no result shown; [ ] = another dose, or the depositor's remark. Calls come from the whole dose curve; as a rule, active = well fitted curve in the direction sought with a large enough effect; inconclusive = small, poorly fitted or top-dose-only effect, or another doubt; inactive = no such curve, though single readings can be large; an effect the other way counts as inactive or inconclusive. Potency is the fitted concentration of half-maximal effect.

SMILES | GLP1R inv ag | GLP-1R agonist | GLP1R cytotox
Cc1ccccc1OCCn1c(=N)n(C(C)C)c2ccccc21 | -27% | . | -19%
CCOC(=O)C1(CCOC)CCN(Cc2cccc(OCc3ccccc3)c2)CC1 | ? | -4% | -7%
O=C(CSc1nnc(Cc2cccs2)n1CCc1ccccc1)N1CCCc2ccccc21 | 10µM* | -8% | -35%
COc1ccc(S(=O)(=O)N2CC3CCCN3c3ccc(C(F)(F)F)cc32)cc1 (stereo not drawn) | -15% | -6% | -2%
CCn1cc2nc(SCc3cccc(C)c3)n(CCc3ccccc3)c(=O)c2n1 | 7.9µM* | . | -22%
O=C(Nc1ccc(Cl)c(S(=O)(=O)N2CCOCC2)c1)c1ccc2c(c1)OCCO2 | -28% | 2% | -20%
O=C(Oc1ccccc1)c1ccccc1C(=O)Oc1ccccc1 | ? | 16% | -12%
CCOC(=O)C(Oc1ccc2c(-c3ccccc3)cc(=O)oc2c1)c1ccccc1 (stereo not drawn) | 11µM* | 14% | 24%
Cc1cccc(NC(=S)NC(=O)c2cc(-c3ccccc3)nc3ccccc23)c1 | ? | -9% | 3%
COc1ccc(OC)c(C(=O)COC(=O)c2[nH]c(C)c(C(C)=O)c2C)c1 | 42% | 28% | 13%
Cc1sc(NC(=O)c2ccco2)c(C(c2cccnc2)N2CCC(C)CC2)c1C (stereo not drawn) | 8.9µM* | -3% | -28%
CCCCc1c(-c2ccccc2OC)ncn1CCc1ccc(Cl)cc1 | ? | -2% | ?
COc1ccc(CNC(=O)C2CCN(S(=O)(=O)c3ccc4c(c3)CC(C)N4C(C)=O)CC2)cc1 (stereo not drawn) | 9% | 8% | -1%
COc1cc(NC(=O)c2ccccc2)c(OC)cc1NC(=O)CN1CCOCC1 | 25% | 7% | -15%
CC(C)(C)OC(=O)N1CCC[C@H]1c1nnc(SCc2ccccc2Cl)o1 | ? | 2% | -13%
Cc1ccc(NC(=O)NCC2CCN(Cc3cccc(Cl)c3)CC2)c(Cl)c1 | ? | 1% | -4%
Cc1ccccc1OCCSc1nc2ccc(NC(=O)c3cccc(F)c3)cc2s1 | ? | . | -21%
Clc1cccc(C(c2ccc3nc[nH]c3c2)n2ccnc2)c1 (stereo not drawn) | . | -1% | .
COc1cc(Cn2c(=O)sc3ccccc32)ccc1OCCC(C)C | 10µM* | . | 2%
O=C(CCl)Nc1ccc(N=Nc2ccccc2)cc1 | ? | 17% | ?
CN(C)C(CNC(=O)c1cc(S(=O)(=O)N(C)c2ccccc2)ccc1Cl)c1ccccc1 (stereo not drawn) | 10µM* | 15% | 7%
CC1(Oc2ccc3ccccc3c2)CCN(Cc2cccn2-c2nccs2)C1 (stereo not drawn) | ? | 9% | -2%
CC1S/C(=N\N=C\c2cccc([N+](=O)[O-])c2)N(C(C)(C)C)C1=O (stereo not drawn) | 3.5µM* | 4% | 0%
Cc1cc(N2CCN(C)CC2)nc2ccc(NC(=S)N3CCCCC3)cc12 | 10µM* | 19% | -22%
CC(NC(=O)c1cccc(OC2CCN(C3CCN(C)CC3)CC2)c1)c1ccccc1 (stereo not drawn) | ? | 3% | -3%
SMILES | GLP1R inv ag | GLP-1R agonist | GLP1R cytotox
Nc1c(C(=O)O)ccc2c1C(=O)c1ccccc1C2=O | 1% | 3% | 10µM*
CC1(C(=O)NCc2ccc(Cl)c(Cl)c2)Oc2cccnc2NC1=O (stereo not drawn) | -4% | 7% | 0%
CCN(CC)CCSc1nc2c([nH]1)c(=S)n(C)c(=O)n2C | ? | 1% | 5.6µM*
CC1(C)Cc2cccc(OCC(=O)N3CCN(c4ccccc4F)CC3)c2O1 | ? | 12% | 9%
CC[C@]12c3[nH]c4cc(-c5ccco5)ccc4c3CCN1C(=O)[C@@H](CC(=O)NCCC1=CCCCC1)C[C@@H]2C(=O)N1CCN(C(=O)c2ccco2)CC1 | 7.9µM* | 1% | -22%
CCCn1c(=O)c2sccc2n2c(CCCC(=O)Nc3ccc(C)c(F)c3)nnc12 | 1% | . | -14%
CC1(C)C[C@H](O)[C@]2(CO)[C@H](O)C[C@]3(C)C(=CCC4[C@@]5(C)CC[C@H](O)C(C)(C)C5CC[C@]43C)[C@@H]2C1 (stereo partly drawn) | -18% | 0% | -26%
Cc1ccc(-c2c(C(=O)NCCc3ccc(Cl)cc3)oc(=O)c3ccccc23)cc1 | 4.5µM* | -11% | 5%
N#CCSc1nc2c(c(=O)n1Cc1ccco1)C1(CCCC1)Cc1ccccc1-2 | 5.6µM* | 7% | -12%
NCCSc1c(-c2ccc(F)cc2)[nH]c2ccccc12 | 10µM* | -6% | -21%
Cc1ccc2c(=O)cc(C(=O)Nc3ccc(S(=O)(=O)N(C)Cc4ccccc4)cc3)oc2c1C | 6% | . | -3%
COc1ccc(C=O)cc1Cn1ccnc1 | 4% | -6% | 4%
CCN(CC)C(=O)c1cccc(NC(=O)c2cc(C3CC3)nc3c2cnn3C(C)C)c1 | ? | 23% | -32%
O=C(CSc1nnc(CNC(=O)c2cccs2)o1)Nc1ccccc1F | -21% | -4% | -11%
O=C(COc1ccccc1)Nc1ccc2nc(SCC(=O)N3CCOCC3)sc2c1 | 9% | . | 1%
CC(C)(C)OC(=O)N(Cc1ccccc1)Cc1ccc(OCc2cccc(NC(=O)C3CC3)c2)cc1 | 2% | -6% | 3%
COc1ccccc1NS(=O)(=O)c1cc(C(=O)N2CCN(C/C=C/c3ccccc3)CC2)ccc1C | 10µM* | -1% | -11%
O=C(CSc1n[nH]c(-c2ccc(F)cc2)n1)NCCc1ccccc1 | 0% | . | 2%
CC(NC(=O)CSCc1ccccc1Br)c1ccccc1 (stereo not drawn) | ? | -1% | 34%
CCOC(=O)[C@]12CCCC=C1N(CCc1ccc(OC)c(OC)c1)C(=O)[C@H](CC(=O)NCCCCc1ccccc1)C2 | 10µM* | . | -27%
COc1cccc(NC(=O)COC(=O)c2c3c(nc4ccccc24)CCC(C)C3)c1 (stereo not drawn) | 5µM* | -20% | ?
Cc1ccc(OCc2nnc(SCC(=O)c3cccs3)n2-c2ccccc2)cc1C | 10µM* | 15% | -5%
O=C1C=CC(=O)N1CCNc1ncc(C(F)(F)F)cc1Cl | 11µM* | 6% | ?
CCc1nn(CC(=O)Nc2ccc(C)c(F)c2)c(=O)c2cc3cc(C)ccc3n12 | 1% | . | 2%
O=C(CCn1c(=O)[nH]c2ccccc2c1=O)N1CCN(c2cccc(C(F)(F)F)c2)CC1 | ? | 0% | -11%
Cc1nnsc1C(=O)NNc1c(Cl)cccc1Cl | ? | 6% | -27%
CCN(c1ccccc1)S(=O)(=O)c1ccc(Cl)c(NC(=O)CN2CCCCCC2)c1 | 1.6µM* | 21% | 0%

High-throughput results from PubChem BioAssay.
